Measured values reported in PubChem BioAssay AID1628 (Sanford-Burnham Center for Chemical Genomics, 2009).
About 930 (0.49%) of roughly 190,000 compounds were called active.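 The calls were made as follows: active = z-score of insulin promoter reporter brightness in nuclei below -3 at 5 µM, with at least 500 cells counted; inconclusive = wells with under 500 cells, flagged as toxic or sparse; inactive = the rest.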 Some of the results follow. Potency and affinity values are given separately.

Experiment: decrease of insulin promoter-GFP reporter – imaging, high-content screening, mouse beta cells (AID 1628)
Details: MIN6 insulin promoter GFP reporter, at 5 µM, hits give low values

| SMILES | z-score |
| --- | --- |
| Cc1ccc(C)c(Cn2c(C)nc3c(sc(=S)n3-c3ccccc3)c2=O)c1 | 2.17 (inactive) |
| CCOC(=O)/C(C#N)=C/C=C1\C=Cc2ccccc2N1CC | 4.84 (inactive) |
| O=C(/C=C/c1ccco1)NC(=S)Nc1ccccc1N1CCCC1 | 3.08 (inactive) |
| Cc1cc(/C=N/n2cnnc2)c(C)n1-c1cccc(C(=O)O)c1 | 4.18 (inactive) |
| Cc1nnsc1C(=O)N/N=C/c1ccc2ccccc2c1O | -4.07 (active) |
| Cc1nc2ccccn2c1C(=O)NCc1ccc2c(c1)OCO2 | -5.57 (active) |
| CCn1c(Cn2nnc(-c3ccccc3)n2)nnc1SCC(=O)Nc1ccc(C(C)=O)cc1 | 4.86 (inactive) |
| O=C(O)C1CC=CCC1C(=O)Nc1ccc(N2CCN(Cc3ccccc3)CC2)cc1 (centres undefined) | -4.25 (active) |
| Cc1nn(C)cc1N1C(=O)c2cccc3c(N)ccc(c23)C1=O | 5.94 (inactive) |
| C=CCNC(=S)NNC(=O)c1ccc(OCCCC)cc1 | 0.58 (inactive) |
| O=C(/C=C/c1cn(CC(O)CN2CCCCC2)c2ccccc12)c1cccs1 (centres undefined) | 4.58 (inactive) |
| Cc1cc(C)nc(NS(=O)(=O)c2ccc(NC(=O)c3ccc4c(c3)OCO4)cc2)n1 | -0.38 (inactive) |
| Cc1ccc(-c2cc(-c3ccco3)c3c(N)c(C(=O)NN)oc3n2)cc1 | 3.03 (inactive) |
| CCCNC(=O)Cn1cnc2sc(C(=O)N3CCN(Cc4ccc5c(c4)OCO5)CC3)c(C)c2c1=O | 3.66 (inactive) |
| CN(C)C=Nc1ccc2nn(-c3ccccc3)nc2c1 | 3.14 (inactive) |
| COc1ccc(C2C=C(c3cccs3)Nc3nc(CCCO)nn32)cc1 (centres undefined) | 5.85 (inactive) |
| CC1CCc2cc(F)ccc2N1C(=O)c1ccc2c(c1)OCO2 (centres undefined) | -4.9 (active) |
| NC(=S)n1[nH]c(-c2ccc([N+](=O)[O-])cc2)c(N=Nc2cccc(Cl)c2)c1=O | -3.23 (active) |
| O=C1S/C(=C\c2ccc(N3CCOCC3)o2)C(=O)N1c1ccccc1 | 12.7 (inactive) |
| CN(C)c1ccc(/C=C2\CCC/C(=C\c3ccccc3)C2=O)cc1 | 3.4 (inactive) |
| N#CC1CC(c2ccc([N+](=O)[O-])cc2)=NN1c1ccc([N+](=O)[O-])cc1 (centres undefined) | 5.36 (inactive) |
| Cc1cc(NC(=S)N(Cc2ccc(Br)cc2)Cc2ccc(C(=O)O)cc2)ccc1Cl | 3.8 (inactive) |
| Cc1ccccc1NCC(=O)N/N=C/c1c[nH]c2ccccc12 | 4.05 (inactive) |
| CCC(c1nnnn1CCc1ccccc1)N(Cc1ccco1)Cc1cc2cc(C)cc(C)c2[nH]c1=O (centres undefined) | -3.35 (active) |
| C=CCn1c(SCc2c(C)noc2C)nc2sc3c(c2c1=O)CCCCC3 | -4.19 (active) |

| SMILES | z-score |
| --- | --- |
| COc1ccc(C(=O)CSC2=C(C#N)C3(CCCCC3)C(C#N)=C(N)N2)cc1 | -3.18 (active) |
| O=C1Nc2ccc(NS(=O)(=O)c3cccs3)c3cccc1c23 | 1.61 (inactive) |
| COc1cc(S(=O)(=O)N2CCOCC2)ccc1NC(=O)COC(=O)C12CC3CC(CC(C3)C1)C2 | 3.88 (inactive) |
| Cc1ccc(C(C#N)c2ccc(C(=O)c3ccc(F)cc3)cc2)cc1 (centres undefined) | -4.77 (active) |
| COC(=O)c1nc2ccccn2c1F | 2.02 (inactive) |
| CCN(CC)CCn1c(=S)[nH]c2ccc(Cl)cc2c1=O | 3.97 (inactive) |
| CCOC(=O)Cn1c(=N)n(CCOc2cccc(C)c2)c2ccccc21 | -4.7 (active) |
| O=c1oc2cc(O)ccc2cc1-c1nc2c(s1)CCc1ccccc1-2 | 13.6 (inactive) |
| O=C(CSc1nnc(SCc2ccc(Cl)cc2)s1)N1CCOCC1 | -0.99 (inactive) |
| CCOC(=O)c1sc(NC(=O)c2sccc2C)cc1C | 3.1 (inactive) |
| CNC(=O)c1ccc(-c2sc3nc(N4CCOCC4)c4c(c3c2N)CCCC4)o1 | -3.66 (active) |
| N#C/C(=C/c1ccc(-c2ccccc2)o1)c1nc(-c2cccs2)cs1 | 14.7 (inactive) |
| CCCN1CC=C2C(C#N)=C(N)C(C#N)(C#N)C(c3cc(OC)ccc3OC)C2C1 (centres undefined) | 15.3 (inactive) |
| O=C(COC(=O)c1cccs1)NC1CCCCC1 | -5.3 (active) |
| O=C(CSc1ccccn1)Nc1cccc2ccccc12 | 2.55 (inactive) |
| O=C1S/C(=C\c2ccc(N3CCOCC3)o2)C(=O)N1Cc1c(F)cccc1Cl | 14.9 (inactive) |
| O=S(=O)(c1ccc(OCC(O)CN2CCN(c3ccc(F)cc3)CC2)cc1)N1CCOCC1 (centres undefined) | -4.17 (active) |
| Cc1cc(=O)oc2cc(OC(=O)c3ccccc3)ccc12 | -0.09 (inactive) |
| O=C(c1ccccn1)N1CCN(S(=O)(=O)c2ccc3ccccc3c2)CC1 | 3.58 (inactive) |
| CCOC(=O)c1nnn(-c2nonc2N)c1-c1ccc(OC)cc1 | -5.06 (active) |
| CC(C)/C=C1\CC/C(=C\c2ccc(N(C)C)cc2)C1=O | 3.08 (inactive) |
| CC(=O)c1sc2nc(-c3cccs3)cc(C(F)(F)F)c2c1N | 14.9 (inactive) |
| O=C1/C(=C/c2c[nH]c3ccccc23)CCC/C1=C\c1c[nH]c2ccccc12 | 4.59 (inactive) |
| CN1/C(=C/C=C(C#N)C#N)C=Cc2ccccc21 | 5.52 (inactive) |
| CCCN1C(=O)/C(=C/c2c(N3CCNC(=O)C3CC(=O)OCC)nc3c(C)cccn3c2=O)SC1=S (centres undefined) | 12.1 (inactive) |

| SMILES | z-score |
| --- | --- |
| CC(C)NC(=O)NC(=O)COC(=O)c1cccc(S(=O)(=O)N2CCCCC2)c1 | 4.62 (inactive) |
| CCCCCn1c(=O)c(-c2nc3ccccc3[nH]2)c(O)c2ccccc21 | -5.3 (active) |
| OCCC1CN(Cc2cccn2-c2ncccn2)CCN1CCc1ccccc1 (centres undefined) | -3.43 (active) |
| CCC(=O)Nc1ccc(C(=O)OCC(=O)c2ccc(C)c([N+](=O)[O-])c2)cc1 | 3.37 (inactive) |
| C=CCn1c(C)cc(C(=O)CSc2nnc(-c3cccc(S(=O)(=O)N(CC)CC)c3)o2)c1C | -3.66 (active) |
| Nc1ccc2c(c1)Cc1cc([N+](=O)[O-])ccc1-2 | 7.76 (inactive) |
| C/C(=C\c1ccccc1)CN1CCN(c2ccccc2)CC1 | 1.49 (inactive) |
| COc1ccccc1-c1c(C)c(C)nc(N)c1C#N | -0.95 (inactive) |
| CCOC(=O)c1ccc(Nc2ccc(-c3ccc(OC)c(OC)c3)nn2)cc1 | -3.46 (active) |
| Nc1c(C(=O)C2CC2)sc2nc(-c3ccccc3)cc(C(F)(F)F)c12 | 11.2 (inactive) |
| Cc1[nH]c2ccccc2c1C(=O)CN1CCCCC1C (centres undefined) | -1.61 (inactive) |
| COc1ccc2c(OC)c3ccoc3nc2c1OC | -0.53 (inactive) |
| CC(=O)Nc1ccc(C(=O)N/N=C/c2cc(Br)cc(Br)c2O)cc1 | -3.57 (active) |
| COc1ccc(C(NC(C)=O)c2ccc3cccnc3c2O)c(OC)c1 (centres undefined) | -5.39 (active) |
| COc1ccc(C2C3=C(CCCC3=O)Nc3ccc4ncccc4c32)cc1OC (centres undefined) | 2.27 (inactive) |
| COC(=O)c1sc(NC(=O)c2ccco2)nc1C | 1.53 (inactive) |
| N#C/C(=C\c1cc([N+](=O)[O-])c(N2CCCCC2)cc1N1CCCCC1)c1nn(-c2ccccc2)c(N)c1C#N | -3.55 (active) |
| CCN(CC)c1ccc(/C=C2\SC(=O)N(C(C)C)C2=O)o1 | 17.4 (inactive) |
| Cc1nc2ccc(NC(=O)c3cc(S(=O)(=O)N4CCOCC4)ccc3C)cc2s1 | -3 (active) |
| COc1ccc(S(=O)(=O)NCc2ccncc2)cc1OC | -3.36 (active) |
| CCn1c(C2CC(=O)N(Cc3ccccc3)C2)nc2ccccc21 (centres undefined) | -5.96 (active) |
| O=C1S/C(=C\c2ccc(N3CCOCC3)o2)C(=O)N1Cc1ccc(F)cc1 | 8.79 (inactive) |
| CCN(CC)c1ccc(/C=N/N2CCN(Cc3ccc(Cl)cc3)CC2)c(O)c1 | -5.88 (active) |
| CCCCN(C)C1=CC2=CC(=C(C#N)C#N)CCC2CC1 (centres undefined) | 16 (inactive) |
| CC1CCN(C(=O)c2cc3nc(C4CC4)cc(C(F)(F)F)n3n2)CC1 | -0.53 (inactive) |

| SMILES | z-score |
| --- | --- |
| COc1ccccc1N1CCN(C/C(O)=C(\C#N)c2nc(-c3ccccc3)cs2)CC1 | 3.2 (inactive) |
| C[N+](C)(C)CCCNC(=O)c1ccc(/C=N/O)nc1 | 0.8 (inactive) |
| Brc1ccc2oc3c(N4CCOCC4)ncnc3c2c1 | -0.34 (inactive) |
| COc1ccc(OC)c(-n2c(=S)[nH]c3c(sc(=S)n3-c3ccccc3)c2=O)c1 | 5.22 (inactive) |
| COCCCn1cc(C(=O)c2cc(Br)ccc2O)cc(C#N)c1=O | 2.45 (inactive) |
| Cn1c(/C(C#N)=C/c2ccc(-c3ccc(S(N)(=O)=O)cc3)o2)nc2ccccc21 | 4.53 (inactive) |
| O=C(O)CCCCCCCCCCCc1ccccc1 | 0.16 (inactive) |
| CCOC(=O)Cc1csc(SCC(=O)Nc2cccc(C#N)c2)n1 | 1.27 (inactive) |
| CCOc1ccccc1N1CC(O)=C(c2nc3ccccc3s2)C1=N | -3.91 (active) |
| CCc1ccc2[nH]c(=O)c(CN(Cc3ccc4c(c3)OCO4)Cc3nnnn3C3CCCC3)cc2c1 | -5.41 (active) |
| Cc1cc(C)nc(N2CCC(C(=O)Nc3ccc4c(c3)OCCO4)CC2)n1 | 3.37 (inactive) |
| CCCCN(C)C(=S)Nc1ccsc1C(=O)OC | 2.3 (inactive) |
| CCN(CC)c1ccc(NC(=O)C2CC3CCC2C3)cc1 (centres undefined) | -2.14 (inactive) |
| Cc1cccc2sc(NNC(=O)c3ccc4c(c3)OCCO4)nc12 | 3.4 (inactive) |
| C(=C/c1nccc2c1[nH]c1ccccc12)/c1ccc2c(c1)OCO2 | 10.6 (inactive) |
| O=C(Nc1ccccc1)c1ccccc1NS(=O)(=O)c1ccc(Cl)s1 | -3.51 (active) |
| Cc1ccc2[nH]c3c(c2c1)CN(C(=O)CN1CCN(Cc2ccc4c(c2)OCO4)CC1)CC3 | -3.96 (active) |
| Oc1ccc(CN2CCC(Cc3ccccc3)CC2)c2cccnc12 | -5.12 (active) |
| COC(=O)Cc1c(C)nc2nc(NCc3ccccc3OC)[nH]n2c1=O | 4.27 (inactive) |
| CC1CN(c2oc(COc3ccc(Cl)cc3Cl)nc2C#N)CC(C)O1 (centres undefined) | -3.34 (active) |
| COCC(C)n1c(SCC(=O)NC(=O)Nc2ccc3c(c2)OCCO3)nc2ccccc2c1=O (centres undefined) | -4.52 (active) |
| N#C/C(=C\c1ccc(N2CCCCC2)o1)C(=O)Nc1cccc(Br)c1 | 12.9 (inactive) |
| CCOC(=O)N1CCC(NC2CCCCCCC2)CC1 | 0.8 (inactive) |
| COc1ccc(-c2n(Cc3ccccc3)c3ccccc3[n+]2Cc2ccccc2)cc1 | -8.43 (active) |
